# From PubChem BioAssay (NCI)
# This is part of a sample that, as a whole, favours compounds with a hit. Of some 83,000 tested, about 20% had one in any assay.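 In brief: 96-well plates, 48 h treatment, single concentration, percent growth endpoint.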 Unmarked numbers belong to inactive results. The source made the active and inactive calls. Rule for the calls: active = growth percent below 10; inactive = the rest.
# Tests used:
# Experiment in all cases: NCI-60 one-dose screen, 48 h (100 = growth as untreated, 0 = no growth, -100 = all killed)
# Conditions in all cases: 10 µM unless noted
# T-47D breast = tested on: T-47D breast
# BT-549 breast = tested on: BT-549 breast
# MDA-MB-435 melanoma = tested on: MDA-MB-435 melanoma
# SW-620 colon = tested on: SW-620 colon
# MCF7 breast = tested on: MCF7 breast
# HCT-116 colon = tested on: HCT-116 colon
# HCC-2998 colon = tested on: HCC-2998 colon
# KM12 colon = tested on: KM12 colon
SMILES,growth (T-47D breast),growth (BT-549 breast),growth (MDA-MB-435 melanoma),growth (SW-620 colon),growth (MCF7 breast),growth (HCT-116 colon),growth (HCC-2998 colon),growth (KM12 colon)
COc1ccc(/C=C2\COc3ccc(-c4ccccc4)cc3C2=O)cc1O,6.79% (active),2.18% (active),5.12% (active),6.95% (active),0.878% (active),-5.06% (active),43.1%,2.07% (active)
COc1ccc(NC(=O)c2sc3nc(C)c(C(O)c4ccc(OC)cc4)cc3c2N)cc1 (centres undefined),56.8%,28.8%,-2.11% (active),33.8%,13.7%,15.3%,20.4%,20.7%
Fc1ccc(C2CC(c3cccc(Nc4ccncc4)c3)=NN2c2ccc(Cl)cc2)cc1 (centres undefined),80.9%,105%,-6.55% (active),-74% (active),6.6% (active),101%,16.7%,19.5%
O=C(Nc1ccc2ncnc(Nc3ccc(Oc4cccc(F)c4)c(Cl)c3)c2c1)c1ccc(CN2CCOCC2)cc1,-9.3% (active),19.9%,22%,38.7%,10.5%,13.7%,69%,24.6%
CC(C)Sc1nc(NN)c(C#N)c(-c2ccccc2)n1,90.4%,79.3%,103%,94.9%,90.9%,87.9%,100%,101%
Cn1c(COC(=O)NCCN2CCOCC2)nc2c(N3CCOCC3)nc(-c3ccccc3)nc21,-28.9% (active),-66.4% (active),-87.4% (active),-76.9% (active),-59% (active),-80.9% (active),-53.8% (active),-5.33% (active)
COc1cc(/C=C2\C(=O)N(Cc3ccc(Cl)cc3)c3ccccc32)cc(OC)c1OC,32.1%,9.56% (active),28.2%,-29.7% (active),8.81% (active),-23.4% (active),-28.5% (active),15.5%
C=C(C)[C@@H]1CC[C@]2(C=O)CC[C@]3(C)[C@H](CC[C@@H]4[C@@]5(C)CCCNC(C)(C)[C@@H]5CC[C@]43C)[C@@H]12,57.8%,88.7%,66.6%,-31.4% (active),30%,25.4%,41.6%,58.6%
CN(C)c1ccc(-c2c(C#N)c(N)n3nc(N)c(C#N)c3c2C#N)cc1,59.5%,69.1%,97%,112%,99.3%,99.3%,83.6%,75.4%
COc1ccc(/C=C/C(=O)c2ccc(OC)c(OC)c2)cc1O,75.7%,85.2%,75%,17.1%,51.6%,20.3%,102%,70.6%
COc1cc(Nc2cc(O)c3c(=O)cc(-c4ccccc4)oc3c2)cc(OC)c1,55.2%,80.2%,4.04% (active),24.9%,23.5%,13%,32.4%,21%
CCOC(=O)c1ccc(Nc2ccnc(SCC(=O)c3ccc(C#N)cc3)n2)cc1,9.84% (active),50.1%,68.4%,89.8%,67%,71.8%,103%,54.5%
COc1cccc(-c2nc3occn3c2-c2ccnc(NCCCNS(=O)(=O)c3cccc(F)c3)n2)c1,29.3%,96.1%,63.2%,115%,78.1%,82%,127%,92.6%
CCCCCCOc1ccc(C(=N)N(CCCC)CCCC)c2ccccc12,-65.5% (active),-94.6% (active),-89.5% (active),-61.3% (active),-74.8% (active),-99.2% (active),-98% (active),-90.3% (active)
Cc1ccc(C(=O)Nc2ccccc2C(=O)N/N=C(\c2ccccc2)c2ccccn2)cc1,13.4%,13.5%,28%,37.3%,11.9%,17.9%,29.7%,26%
CC(=O)N1c2ccccc2NC2=C(C(=O)N(Cc3ccccc3)C2(C)C)C1c1ccco1 (centres undefined),35.1%,47.6%,-56.2% (active),21.7%,15.3%,7.52% (active),3.73% (active),14.8%
O=C(Nc1ccc2cc3ccc(NC(=O)NC4CCCCC4)cc3nc2c1)NC1CCCCC1,81.9%,75%,95.3%,84.3%,47.3%,65.1%,101%,97%
CCOC(=O)C1=C(C)NC(C)=C(C(=O)OCC)C1c1cc(Br)c(O)c(OC)c1,43.8%,15.3%,-33.7% (active),24.6%,29.3%,24.5%,63.6%,23.6%
CC(C)[N+](C)(CCOC(COc1ccccc1)COc1ccccc1)C(C)C,85.7%,80.6%,91.9%,102%,91.4%,92.2%,96.7%,83.5%
COc1cc(C2CC(c3cccc(Nc4ccncc4)c3)=NN2c2ccccc2)cc(OC)c1OC (centres undefined),82.3%,59.4%,-72.9% (active),-25.9% (active),13.7%,32%,20.2%,7.46% (active)
Cc1nn(-c2ccccc2)c(N2CCOCC2)c1/C=N/N=c1\sc2ccccc2n1C,51.7%,81.5%,92.1%,82.7%,68.5%,49.6%,106%,81.4%
CC(O)/C=C/C=C/C(O)CC/C=C/C(=O)NCC(C)(C)O (centres undefined),86.2%,109%,110%,118%,78.2%,93.5%,90.6%,102%
CCCCCCCCCCCCC1CCC/C=C\CCC(=O)O1 (centres undefined),90%,112%,104%,103%,95.6%,91.1%,104%,110%
CNC(=O)NCC1OC(n2cnc3c(NC(=O)Nc4ccccc4)ncnc32)C(O[Si](C)(C)C(C)(C)C)C1O[Si](C)(C)C(C)(C)C (centres undefined),13.6%,39.7%,25.9%,36.4%,0.294% (active),0.332% (active),-1.37% (active),-3.66% (active)
CC(C)(C)CC(C)(C)Nc1c(-c2ccc3c(c2)OCO3)nc2cnccn12,84.2%,82.2%,99.1%,109%,74.1%,5.36% (active),93.7%,96.2%
Cc1ccc(O)c(C(=O)O)c1,106%,111%,111%,104%,104%,108%,110%,108%
COC(=O)C1NC(=S)N(c2ccc(Cl)cc2)C1/C=C/c1ccccc1 (centres undefined),88.2%,93.8%,85.5%,108%,101%,95.6%,93.2%,96%
C=C(C)[C@@H]1CC[C@]2(CO)CC[C@]3(C)[C@H](CC[C@@H]4[C@@]5(C)CCCNC(C)(C)[C@@H]5CC[C@]43C)[C@@H]12,36.5%,77.1%,13.5%,-66.5% (active),-12.6% (active),-78.9% (active),-5.02% (active),23.2%
